According to ChEMBL document CHEMBL3988442, “University of Dundee, Small-Polar-MMV Screening Library” (2021):
For some assays here: Results with a measured potency or affinity are listed apart.

Legend:
Parameters in all cases: scale not given: direction of the effect not stated beside the values
[1] = target: Protein translocase subunit SecA (Escherichia coli (strain K12)) (UniProt P10408); assay: Assay to Identify E. coli SecA ATPase Inhibitors; type: functional; conditions: 30 µM
[2] = target: T1, Ubiquitin-activating enzyme e1, putative (Leishmania donovani (strain BPK282A1)) (UniProt E9BSI1); assay: Leishmania donovani Ubiquitin Activating Enzyme (LdE1); type: functional; conditions: 30 µM
T1 sequence (whole entry): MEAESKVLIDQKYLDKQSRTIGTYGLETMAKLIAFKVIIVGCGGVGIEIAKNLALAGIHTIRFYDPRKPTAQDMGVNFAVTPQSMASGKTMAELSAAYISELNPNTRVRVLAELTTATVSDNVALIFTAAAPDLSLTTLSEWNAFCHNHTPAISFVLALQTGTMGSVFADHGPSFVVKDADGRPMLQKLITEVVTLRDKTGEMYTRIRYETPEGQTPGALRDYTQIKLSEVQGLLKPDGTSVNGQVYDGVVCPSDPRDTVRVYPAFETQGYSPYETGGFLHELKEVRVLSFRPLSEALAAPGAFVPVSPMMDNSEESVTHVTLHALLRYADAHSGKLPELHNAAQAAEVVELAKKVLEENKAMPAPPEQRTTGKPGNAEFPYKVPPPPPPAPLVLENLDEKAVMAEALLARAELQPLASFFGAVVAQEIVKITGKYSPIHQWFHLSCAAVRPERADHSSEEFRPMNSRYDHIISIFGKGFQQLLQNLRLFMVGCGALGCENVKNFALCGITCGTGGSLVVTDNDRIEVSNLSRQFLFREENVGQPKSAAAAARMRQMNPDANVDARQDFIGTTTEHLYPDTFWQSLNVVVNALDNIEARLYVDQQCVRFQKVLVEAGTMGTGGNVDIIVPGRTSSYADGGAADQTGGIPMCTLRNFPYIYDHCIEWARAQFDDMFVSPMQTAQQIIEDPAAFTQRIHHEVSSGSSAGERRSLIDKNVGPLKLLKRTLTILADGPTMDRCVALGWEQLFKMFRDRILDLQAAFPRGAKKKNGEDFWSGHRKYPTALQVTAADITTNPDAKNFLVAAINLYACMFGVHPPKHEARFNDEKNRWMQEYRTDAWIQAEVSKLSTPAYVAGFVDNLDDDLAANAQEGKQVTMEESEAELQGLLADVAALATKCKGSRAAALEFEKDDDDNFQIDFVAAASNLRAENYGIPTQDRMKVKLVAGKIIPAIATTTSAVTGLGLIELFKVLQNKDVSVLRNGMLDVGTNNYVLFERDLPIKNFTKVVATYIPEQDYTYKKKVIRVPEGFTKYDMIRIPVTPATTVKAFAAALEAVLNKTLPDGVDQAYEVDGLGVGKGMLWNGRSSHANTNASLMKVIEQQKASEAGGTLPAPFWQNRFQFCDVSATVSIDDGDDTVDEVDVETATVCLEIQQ

[3] = target: AMP-activated protein kinase, AMPK (Homo sapiens) (UniProt P54646+O43741+P54619+Q9UGJ0+Q9Y478+Q13131+Q9UGI9); assay: AMP-dependent Kinase enzyme assay. An in vitro enzyme assay that detects ADP turnover that is directly proportional to AMPK activity. This uses naive AMPK that is activated during the assay with MK-8722; type: functional; conditions: 30 µM
[4] = target: Sialic acid-binding Ig-like lectin 9 (Homo sapiens) (UniProt Q9Y336); assay: Hs-Siglec9 ALPHAscreen SOP 20170721; conditions: 10 µM
Sialic acid-binding Ig-like lectin 9 (Homo sapiens), sequence (Q9Y336 whole entry): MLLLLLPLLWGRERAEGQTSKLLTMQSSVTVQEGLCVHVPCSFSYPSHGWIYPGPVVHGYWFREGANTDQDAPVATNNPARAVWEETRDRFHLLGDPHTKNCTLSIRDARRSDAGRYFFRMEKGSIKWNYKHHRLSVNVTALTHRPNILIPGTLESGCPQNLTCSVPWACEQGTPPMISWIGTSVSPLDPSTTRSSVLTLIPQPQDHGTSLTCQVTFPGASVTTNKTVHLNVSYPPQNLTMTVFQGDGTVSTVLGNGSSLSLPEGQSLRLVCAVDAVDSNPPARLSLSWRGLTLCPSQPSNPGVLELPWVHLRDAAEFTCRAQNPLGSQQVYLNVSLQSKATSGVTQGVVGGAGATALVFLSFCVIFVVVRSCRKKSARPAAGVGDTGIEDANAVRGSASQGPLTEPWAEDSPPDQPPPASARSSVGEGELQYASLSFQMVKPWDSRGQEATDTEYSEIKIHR

Trypanosoma cruzi = assay: Trypanosoma cruzi phosphomannomutase and mannose-1-phosphate guanylyltransferase assay; type: functional; conditions: 10 µM
[5] = target: T2, Arginase-2, mitochondrial (Homo sapiens) (UniProt P78540); assay: in vitro enzyme assay to detect the production of urea directly proportional to the activity of Arginase II; type: functional; conditions: 33.3 µM; note: in the data most compounds retested in dose-response had high values
T2 sequence (whole entry): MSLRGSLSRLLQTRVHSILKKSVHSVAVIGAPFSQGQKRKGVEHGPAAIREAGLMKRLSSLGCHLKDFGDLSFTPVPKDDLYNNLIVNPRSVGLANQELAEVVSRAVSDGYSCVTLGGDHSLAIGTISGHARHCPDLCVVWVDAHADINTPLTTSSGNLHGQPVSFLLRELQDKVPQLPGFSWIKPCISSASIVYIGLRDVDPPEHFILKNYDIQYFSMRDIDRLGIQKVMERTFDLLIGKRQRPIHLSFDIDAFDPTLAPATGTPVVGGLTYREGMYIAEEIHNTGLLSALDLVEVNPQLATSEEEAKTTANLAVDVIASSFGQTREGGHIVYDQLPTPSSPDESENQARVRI

[6] = target: T3, Proteasome subunit beta (Trypanosoma cruzi) (UniProt O96673); assay: Trypanosoma cruzi proteasome chymotrypsin-like activity (TcProtChymo) assay.; note: in the data most compounds retested in dose-response had high values; type: functional; conditions: 9.37 µM
T3 sequence (whole entry): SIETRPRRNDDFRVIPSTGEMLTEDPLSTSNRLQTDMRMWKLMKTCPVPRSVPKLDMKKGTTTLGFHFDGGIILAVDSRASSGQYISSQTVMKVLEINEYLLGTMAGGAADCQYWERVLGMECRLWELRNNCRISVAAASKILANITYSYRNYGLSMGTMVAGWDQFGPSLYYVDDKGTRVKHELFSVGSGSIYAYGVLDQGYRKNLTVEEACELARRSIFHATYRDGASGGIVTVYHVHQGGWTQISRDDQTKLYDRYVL

Homo sapiens = organism: Homo sapiens; assay: To identify inhibition of the IFN signalling (Jak-Stat) pathway via expression of an eGFP reporter gene under the control of an IFN-stimulated response element (ISRE) containing MxA promoter.; type: functional; conditions: 30 µM
[7] = target: T4, Tyrosyl-tRNA synthetase, putative (Trypanosoma cruzi (strain CL Brener)) (UniProt Q4DSP6); assay: Trypanosoma cruzi tyrosyl tRNA synthetase (TcYRS) _High Tyrosine SOP; type: functional; conditions: 30 µM; note: in the data most compounds retested in dose-response had high values
T4 sequence (whole entry): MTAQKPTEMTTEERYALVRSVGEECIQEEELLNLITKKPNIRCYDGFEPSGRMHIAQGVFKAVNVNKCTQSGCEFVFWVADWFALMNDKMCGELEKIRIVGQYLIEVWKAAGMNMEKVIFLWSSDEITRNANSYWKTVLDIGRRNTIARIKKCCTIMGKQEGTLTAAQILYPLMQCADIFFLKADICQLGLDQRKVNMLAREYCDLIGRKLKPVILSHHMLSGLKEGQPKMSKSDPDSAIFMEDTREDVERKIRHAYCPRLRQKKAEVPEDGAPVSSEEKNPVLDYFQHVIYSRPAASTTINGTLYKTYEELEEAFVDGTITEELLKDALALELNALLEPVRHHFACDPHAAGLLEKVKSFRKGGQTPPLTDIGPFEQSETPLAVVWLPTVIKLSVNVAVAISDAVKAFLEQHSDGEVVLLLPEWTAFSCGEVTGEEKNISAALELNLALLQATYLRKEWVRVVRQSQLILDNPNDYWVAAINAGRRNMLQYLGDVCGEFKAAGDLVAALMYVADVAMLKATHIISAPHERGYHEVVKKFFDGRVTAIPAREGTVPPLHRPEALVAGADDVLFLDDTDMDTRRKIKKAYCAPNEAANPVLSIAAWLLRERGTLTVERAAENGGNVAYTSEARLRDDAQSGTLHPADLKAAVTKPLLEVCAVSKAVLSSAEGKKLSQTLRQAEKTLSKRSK

[8] = target: T4, Tyrosyl-tRNA synthetase, putative (Trypanosoma cruzi (strain CL Brener)); assay: Trypanosoma cruzi tyrosyl tRNA synthetase (TcYRS) SOP; type: functional; conditions: 30 µM
[9] = target: Chromo domain-containing protein 1 (Saccharomyces cerevisiae (strain ATCC 204508 / S288c) (Baker's yeast)) (UniProt P32657); assay: ScCHD-1 Enzyme Inhibition Assay; type: functional; conditions: 30 µM; note: in the data most compounds retested in dose-response had high values
Chromo domain-containing protein 1 (Saccharomyces cerevisiae (strain ATCC 204508 / S288c) (Baker's yeast)), sequence (P32657 whole entry, the tested form may be a part): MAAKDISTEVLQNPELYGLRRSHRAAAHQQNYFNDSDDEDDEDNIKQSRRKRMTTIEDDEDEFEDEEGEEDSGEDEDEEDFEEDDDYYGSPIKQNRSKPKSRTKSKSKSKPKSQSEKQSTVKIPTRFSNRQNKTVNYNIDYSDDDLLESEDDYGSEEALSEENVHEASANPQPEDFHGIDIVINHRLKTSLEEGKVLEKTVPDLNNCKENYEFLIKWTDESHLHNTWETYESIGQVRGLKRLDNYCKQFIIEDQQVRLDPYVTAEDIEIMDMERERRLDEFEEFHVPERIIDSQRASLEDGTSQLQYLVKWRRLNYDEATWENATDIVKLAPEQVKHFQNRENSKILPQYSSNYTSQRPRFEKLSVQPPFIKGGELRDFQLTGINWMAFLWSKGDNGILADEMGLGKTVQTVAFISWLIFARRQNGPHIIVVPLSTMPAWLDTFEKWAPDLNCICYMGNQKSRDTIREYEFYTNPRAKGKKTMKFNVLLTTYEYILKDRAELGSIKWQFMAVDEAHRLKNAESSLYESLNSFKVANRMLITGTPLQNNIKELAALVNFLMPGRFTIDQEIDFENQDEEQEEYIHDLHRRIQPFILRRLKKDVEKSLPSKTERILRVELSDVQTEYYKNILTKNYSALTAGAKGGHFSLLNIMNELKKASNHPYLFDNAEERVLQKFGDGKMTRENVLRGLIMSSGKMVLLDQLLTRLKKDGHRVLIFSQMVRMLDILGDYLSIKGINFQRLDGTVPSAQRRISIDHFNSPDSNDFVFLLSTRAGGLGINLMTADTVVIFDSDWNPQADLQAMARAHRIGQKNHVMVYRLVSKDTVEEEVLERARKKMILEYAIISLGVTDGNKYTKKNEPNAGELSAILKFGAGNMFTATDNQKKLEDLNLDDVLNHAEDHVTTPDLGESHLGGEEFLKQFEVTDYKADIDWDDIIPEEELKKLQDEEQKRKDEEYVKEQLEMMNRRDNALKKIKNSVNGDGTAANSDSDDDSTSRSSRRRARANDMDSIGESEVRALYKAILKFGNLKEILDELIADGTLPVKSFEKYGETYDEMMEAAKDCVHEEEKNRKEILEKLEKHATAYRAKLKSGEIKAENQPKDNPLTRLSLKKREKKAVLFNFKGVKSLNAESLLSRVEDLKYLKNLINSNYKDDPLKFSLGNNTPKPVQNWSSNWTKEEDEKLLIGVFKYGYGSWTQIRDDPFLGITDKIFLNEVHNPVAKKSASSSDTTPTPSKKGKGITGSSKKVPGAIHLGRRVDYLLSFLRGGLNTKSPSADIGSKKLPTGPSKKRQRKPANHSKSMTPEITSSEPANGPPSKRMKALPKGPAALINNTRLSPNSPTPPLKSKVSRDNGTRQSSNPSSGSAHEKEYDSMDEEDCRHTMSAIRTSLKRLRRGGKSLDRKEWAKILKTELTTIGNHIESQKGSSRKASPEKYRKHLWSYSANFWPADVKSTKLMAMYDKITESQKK

Protein translocase subunit SecA (Escherichia coli (strain K12)), sequence (P10408 whole entry): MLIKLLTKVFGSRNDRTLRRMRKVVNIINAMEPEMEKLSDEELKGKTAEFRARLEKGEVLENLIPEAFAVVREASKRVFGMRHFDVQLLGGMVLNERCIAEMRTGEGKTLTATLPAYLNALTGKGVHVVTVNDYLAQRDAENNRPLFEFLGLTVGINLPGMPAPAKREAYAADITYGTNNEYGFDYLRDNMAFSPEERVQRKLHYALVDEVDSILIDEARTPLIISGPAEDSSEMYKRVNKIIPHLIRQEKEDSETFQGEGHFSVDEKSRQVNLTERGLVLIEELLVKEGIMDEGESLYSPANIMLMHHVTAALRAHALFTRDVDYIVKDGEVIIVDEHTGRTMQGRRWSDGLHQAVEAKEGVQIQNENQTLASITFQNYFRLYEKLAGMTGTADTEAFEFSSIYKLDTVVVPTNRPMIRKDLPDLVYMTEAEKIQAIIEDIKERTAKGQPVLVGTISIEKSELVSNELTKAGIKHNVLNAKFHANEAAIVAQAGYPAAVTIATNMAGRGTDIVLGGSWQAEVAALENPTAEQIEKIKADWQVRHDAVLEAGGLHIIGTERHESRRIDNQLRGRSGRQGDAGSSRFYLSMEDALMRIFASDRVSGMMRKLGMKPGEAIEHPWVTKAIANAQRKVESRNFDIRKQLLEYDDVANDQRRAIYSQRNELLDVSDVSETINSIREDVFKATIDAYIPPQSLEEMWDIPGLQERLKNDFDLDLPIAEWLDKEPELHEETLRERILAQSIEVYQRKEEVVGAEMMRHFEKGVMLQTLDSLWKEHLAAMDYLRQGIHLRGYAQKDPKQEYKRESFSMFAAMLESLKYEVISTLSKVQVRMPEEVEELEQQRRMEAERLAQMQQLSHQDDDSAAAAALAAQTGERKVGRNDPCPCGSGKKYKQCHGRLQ

Compound | Percent Effect [1] [%] | Percent Effect [2] [%] | Percent Effect [3] [%] | Percent Effect [4] [%] | Percent Effect (Trypanosoma cruzi) [%] | Percent Effect [5] [%] | Percent Effect [6] [%] | Percent Effect (Homo sapiens) [%] | Percent Effect [7] [%] | Percent Effect [8] [%] | Percent Effect [9] [%]
Cc1nc(CNC(=O)Cn2nc(-c3ccc(F)cc3)oc2=O)cs1 | -2.4 | 15.8 | 10.4 | 6.52 | -1.32 | -4.21 | 3.17 | 8.37 | 7.35 | 12.2 | -5.84
COc1ccc(OC)c(NC(=O)N2CCCC2c2ccco2)c1 (configuration not stated) | -1.78 | 5.2 | 7.39 | -2.94 | -0.888 | 1.94 | 7.83 | 13.8 | -1.06 | 3.85 | -8.44
CC(C)(C)c1n[nH]c(C2CN(C(=O)c3cc(Cl)c[nH]3)CCO2)n1 (configuration not stated) | -6.35 | 15.8 | 3.14 | 10.4 | 3.99 | -5.92 | 17.2 | -3.03 | 2.13 | 15.6 | -6.65
c1ccc2sc(CN3CCCC3c3noc(C4CC4)n3)nc2c1 (configuration not stated) | -2.02 | -13.5 | -1.08 | -2.6 | -2.88 | 0.185 | 0 | 9.41 | 8.91 | 23.2 | 6.83
CNC(=O)N1CC[C@H]2N(C)CC[C@@]2(C(=O)Nc2ccccc2)CC1 | -3.9 | 5.41 | -2.05 | 1.61 | 5.08 | 4.17 | 2.45 | 11.5 | 1.98 | 6.1 | -1.69
Cc1nc(CN2CCCC(NCCc3ccccc3Cl)C2)no1 (configuration not stated) | -4.45 | 7.59 | 4.77 | 11.6 | 2.36 | -1.14 | -3.19 | -4.21 | 5.42 | 8.86 | -0.689
Cn1nc(CNC(=O)NCc2ccc(Cl)cc2)c2c1CCOC2 | -4.99 | 5.2 | 6.43 | 7.81 | 3.45 | -7.1 | -3.83 | 20.2 | 0 | -3.85 | -5.33
CCC(C)(NCC(=O)Nc1nc(C)cs1)c1nc(C)cs1 (configuration not stated) | 0.0522 | 10.8 | -10.8 | -1.43 | -3.62 | -2.73 | 7.47 | 21 | 7.53 | 13.6 | -3.58
NC(=O)c1cc(NC(=O)N2CCCCCC2)ccc1F | -2.22 | 16.2 | 5.3 | 2.48 | 2.15 | 30.4 | 11.1 | 44.5 | 6.93 | 13.4 | -2.07
COc1ccccc1CN(C)C(=O)c1cc(CN2CCC(O)CC2)on1 | -4.25 | 2.74 | 26.1 | 19.3 | 3.53 | 18.6 | 12.8 | -1.57 | 6.45 | 20 | 100
CCCS(=O)(=O)N1CCC(NC(=O)c2cc(C)c(CC)s2)CC1 | -1.6 | 2.67 | -3.07 | 10.4 | 5.94 | -2.08 | 7.15 | 13.4 | 6.01 | 18.5 | 1.12
CCc1ccc(CN2CCCC(CO)(CCOC)C2)cc1 (configuration not stated) | -2.06 | -5.41 | -3.48 | -7.57 | -4.79 | -6.7 | -0.258 | -5.11 | -1.07 | 1.24 | 1.15
COc1c(C2CCCN2C(=O)c2ccc3cc[nH]c3c2)c(C)nn1C (configuration not stated) | -4 | 18.2 | 1.47 | -0.102 | 7.93 | -4.42 | 7.68 | 3.62 | 4.76 | 14.1 | -21.5
Cc1noc([C@H]2C[C@@H]3CCN(C(=O)N(C)C)C[C@H]3O2)n1 | -0.638 | -2.7 | 6.92 | 9.3 | -2.25 | 0.319 | 15.5 | -7.89 | -1.08 | 2.56 | 0.431
CCOc1cccc(NS(=O)(=O)c2cc(C)c(C(=O)O)s2)c1 | -6.74 | 8.11 | -13.3 | 45.6 | 7.72 | 19.1 | 6.27 | -0.127 | -10.8 | -3.7 | -13.9
c1cnnc(N2CCCC2CNCc2cc[nH]n2)c1 (configuration not stated) | -2.52 | 0 | 4.85 | -5.55 | 4.89 | 3.45 | -1.34 | -3.22 | 1.47 | 7.32 | -6.65
O=C(c1ccsc1)N1C[C@@H]2C[C@@H](c3nnc(C4CC4)o3)O[C@@H]2C1 | -1.51 | 7.79 | 6.12 | 6.45 | -4.63 | 5.81 | 3.31 | 15 | 1.06 | 3.85 | -4.38
COc1cccc(N2CCN(Cc3ccc(NC(C)=O)cc3)CC2=O)c1 | -2.84 | 18.1 | -5.61 | 20.1 | 6.51 | 10.2 | 11.6 | 4.1 | 4.21 | 15.4 | -2.22
COc1cccc(CN(C)C(=O)CN2CCN(CCO)CC2)c1 | -2.96 | 8 | -6.71 | 1.75 | 0.292 | 3.12 | 24.6 | 14.1 | 9.29 | 16.1 | -7.41
COc1ccnc(N2CCN(C(=O)c3csc(C4CC4)n3)CC2)n1 | -4.82 | 2.7 | 2.76 | -1.98 | -2.05 | 4.22 | -0.601 | 0.351 | 0 | 8.64 | -4.46
Cc1ccc(OCC(=O)NS(=O)(=O)c2cccnc2)cc1C | 0.796 | 15.8 | 3.98 | -2.26 | -7.52 | -3.45 | 17.4 | 29.1 | -1.47 | 4.88 | -9.25
Cc1cnn(CCC(=O)N2CCCN(c3ncccc3C#N)CC2)c1 | -7.15 | 19 | -1.68 | 6.67 | -1.74 | -0.215 | 9.61 | -1.81 | 4.17 | 20.2 | -30.4
